From PubChem BioAssay AID1159580 (chemical genetic matrix, 2015)
In all, about 5,500 compounds went through this assay and about 2,000 (36%) were called active. About 18% were inconclusive and are not listed. Rule as the data show it: active = normalized growth mostly below about 0.91 (no sharp cut-off); inconclusive = no clear call, values can overlap the other calls; inactive = mostly above about 0.92. The list shows a part of the results.

Experiment: chemical genetic growth profiling, strain panel (AID 1159580);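 also: tested at 20 µM; growth read once vehicle control cultures reached saturation at 30 °C; 1 = growth at the plate median or of vehicle wells; lower values mean less growth of the strain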
Details: growth OD

Measured: normalized growth

COc1cc([C@@H]2c3cc4c(c(O)c3C[C@H]3COC(=O)[C@@H]32)OCO4)cc(OC)c1OC
inactive: S. cerevisiae deletion strains, locus YJR043C, strain POL32, stronger effect = lower value 0.989 | S. cerevisiae deletion strains, locus YJR075W, strain HOC1, stronger effect = lower value 0.996 | S. cerevisiae deletion strains, locus YKL009W, strain mrt4, stronger effect = lower value 0.983 | S. cerevisiae deletion strains, locus YKL068W, stronger effect = lower value 0.979 | S. cerevisiae deletion strains, locus YKL085W, strain MDH1 (second series), stronger effect = lower value 0.973 | S. cerevisiae deletion strains, locus YKL085W, strain MDH1, stronger effect = lower value 0.973 | S. cerevisiae deletion strains, locus YKL160W, strain elf1, stronger effect = lower value 1 | S. cerevisiae deletion strains, locus YKL190W, strain CNB1, stronger effect = lower value 0.986 | S. cerevisiae deletion strains, locus YKR001C, strain vps1, stronger effect = lower value 1 | S. cerevisiae deletion strains, locus YKR026C, strain gcn3, stronger effect = lower value 0.985 | S. cerevisiae deletion strains, locus YKR091W, strain srl3, stronger effect = lower value 0.995 | S. cerevisiae deletion strains, locus YLL001W, strain dnm1, stronger effect = lower value 0.991 | S. cerevisiae deletion strains, locus YLL026W, stronger effect = lower value 0.993 | S. cerevisiae deletion strains, locus YLL041C, strain sdh2, stronger effect = lower value 0.99 | S. cerevisiae deletion strains, locus YLR027C, strain aat2, stronger effect = lower value 0.974 | S. cerevisiae deletion strains, locus YLR039C, strain RIC1, stronger effect = lower value 0.921 | S. cerevisiae deletion strains, locus YLR058C, strain SHM2, stronger effect = lower value 0.982 | S. cerevisiae deletion strains, locus YLR102C, strain apc9, stronger effect = lower value 0.976 | S. cerevisiae deletion strains, locus YLR221C, strain rsa3, stronger effect = lower value 0.959 | S. cerevisiae deletion strains, locus YLR258W, strain gsy2, stronger effect = lower value 1.01 | S. cerevisiae deletion strains, locus YLR262C, strain YPT6 (second series), stronger effect = lower value 0.989 | S. cerevisiae deletion strains, locus YLR262C, strain YPT6, stronger effect = lower value 0.907 | S. cerevisiae deletion strains, locus YLR268W, strain sec22, stronger effect = lower value 1.01 | S. cerevisiae deletion strains, locus YLR320W, strain mms22, stronger effect = lower value 0.963 | S. cerevisiae deletion strains, locus YLR330W, strain CHS5, stronger effect = lower value 0.981 | S. cerevisiae deletion strains, locus YLR342W, strain FKS1 (second series), stronger effect = lower value 0.971 | S. cerevisiae deletion strains, locus YLR342W, strain FKS1, stronger effect = lower value 0.983 | S. cerevisiae deletion strains, locus YLR357W, strain rsc2, stronger effect = lower value 0.999 | S. cerevisiae deletion strains, locus YLR370C, strain arc18, stronger effect = lower value 1 | S. cerevisiae deletion strains, locus YLR371W, strain rom2, stronger effect = lower value 0.946 | S. cerevisiae deletion strains, locus YLR384C, strain iki3, stronger effect = lower value 0.98 | S. cerevisiae deletion strains, locus YLR418C, strain cdc73, stronger effect = lower value 1.01 | S. cerevisiae deletion strains, locus YML016C, strain PPZ1, stronger effect = lower value 0.992 | S. cerevisiae deletion strains, locus YML032C, strain rad52, stronger effect = lower value 0.991 | S. cerevisiae deletion strains, locus YML120C, strain ndi1, stronger effect = lower value 0.998 | S. cerevisiae deletion strains, locus YML124C, strain tub3, stronger effect = lower value 0.988 | S. cerevisiae deletion strains, locus YMR058W, strain fet3, stronger effect = lower value 0.999 | S. cerevisiae deletion strains, locus YMR078C, strain ctf18, stronger effect = lower value 0.995 | S. cerevisiae deletion strains, locus YMR125W, strain sto1, stronger effect = lower value 0.986 | S. cerevisiae deletion strains, locus YMR129W, stronger effect = lower value 0.984 | S. cerevisiae deletion strains, locus YMR205C, strain PFK2, stronger effect = lower value 0.982 | S. cerevisiae deletion strains, locus YMR223W, strain ubp8, stronger effect = lower value 0.987 | S. cerevisiae deletion strains, locus YMR231W, strain pep5, stronger effect = lower value 0.991 | S. cerevisiae deletion strains, locus YMR263W, strain SAP30, stronger effect = lower value 1 | S. cerevisiae deletion strains, locus YMR307W, strain GAS1, stronger effect = lower value 1.02 | S. cerevisiae deletion strains, locus YNL067W, strain RPL9B, stronger effect = lower value 1.02 | S. cerevisiae deletion strains, locus YNL071W, strain lat1, stronger effect = lower value 1.01 | S. cerevisiae deletion strains, locus YNL128W, strain TEP1, stronger effect = lower value 0.989 | S. cerevisiae deletion strains, locus YNL153C, strain GIM3, stronger effect = lower value 1.03 | S. cerevisiae deletion strains, locus YNL209W, strain ssb2, stronger effect = lower value 1 | S. cerevisiae deletion strains, locus YNL233W, strain BNI4, stronger effect = lower value 1.04 | S. cerevisiae deletion strains, locus YNL248C, strain rpa49, stronger effect = lower value 0.984 | S. cerevisiae deletion strains, locus YNL250W, strain rad50, stronger effect = lower value 0.955 | S. cerevisiae deletion strains, locus YNL271C, strain bni1, stronger effect = lower value 0.973 | S. cerevisiae deletion strains, locus YNL298W, strain CLA4, stronger effect = lower value 0.976 | S. cerevisiae deletion strains, locus YNL307C, strain MCK1, stronger effect = lower value 0.992 | S. cerevisiae deletion strains, locus YNL322C, strain KRE1 (second series), stronger effect = lower value 1 | S. cerevisiae deletion strains, locus YNL322C, strain KRE1, stronger effect = lower value 0.979 | S. cerevisiae deletion strains, locus YNR049C, strain mso1, stronger effect = lower value 0.986 | S. cerevisiae deletion strains, locus YNR052C, strain pop2, stronger effect = lower value 0.975 | S. cerevisiae deletion strains, locus YOL006C, strain TOP1, stronger effect = lower value 1.08 | S. cerevisiae deletion strains, locus YOL012C, strain htz1 0.866 | S. cerevisiae deletion strains, locus YOL147C, strain pex11, stronger effect = lower value 0.985 | S. cerevisiae deletion strains, locus YOR001W, strain rrp6, stronger effect = lower value 0.957 | S. cerevisiae deletion strains, locus YOR061W, strain CKA2, stronger effect = lower value 0.986 | S. cerevisiae deletion strains, locus YOR069W, strain VPS5, stronger effect = lower value 0.992 | S. cerevisiae deletion strains, locus YOR070C, strain gyp1, stronger effect = lower value 0.987 | S. cerevisiae deletion strains, locus YOR080W, strain dia2, stronger effect = lower value 0.98 | S. cerevisiae deletion strains, locus YOR083W, strain WHI5, stronger effect = lower value 1.01 | S. cerevisiae deletion strains, locus YOR106W, strain vam3, stronger effect = lower value 1 | S. cerevisiae deletion strains, locus YOR136W, strain idh2, stronger effect = lower value 0.984 | S. cerevisiae deletion strains, locus YOR144C, strain elg1, stronger effect = lower value 0.984 | S. cerevisiae deletion strains, locus YOR184W, strain ser1, stronger effect = lower value 0.973 | S. cerevisiae deletion strains, locus YOR265W, strain rbl2, stronger effect = lower value 0.992 | S. cerevisiae deletion strains, locus YOR270C, strain vph1, stronger effect = lower value 0.98 | S. cerevisiae deletion strains, locus YOR290C, strain snf2, stronger effect = lower value 0.987 | S. cerevisiae deletion strains, locus YOR316C, strain cot1, stronger effect = lower value 0.983 | S. cerevisiae deletion strains, locus YPL051W, strain arl3, stronger effect = lower value 0.965 | S. cerevisiae deletion strains, locus YPL055C, strain LGE1, stronger effect = lower value 1.03 | S. cerevisiae deletion strains, locus YPL078C, strain atp4, stronger effect = lower value 1.01 | S. cerevisiae deletion strains, locus YPL106C, strain sse1, stronger effect = lower value 0.987 | S. cerevisiae deletion strains, locus YPL240C, strain hsp82, stronger effect = lower value 0.992 | S. cerevisiae deletion strains, locus YPL241C, strain CIN2, stronger effect = lower value 0.987 | S. cerevisiae deletion strains, locus YPR119W, strain clb2, stronger effect = lower value 0.979 | S. cerevisiae deletion strains, locus YPR141C, strain kar3, stronger effect = lower value 0.979 | S. cerevisiae deletion strains, locus YPR163C, strain tif3, stronger effect = lower value 0.97 | S. cerevisiae deletion strains, locus YPR167C, strain met16, stronger effect = lower value 0.971 | S. cerevisiae deletion strains, strain wtn01, stronger effect = lower value 1 | S. cerevisiae strains, strain wild type, stronger effect = lower value 0.99
